The sample as a whole holds a higher share of hits than the screen did.
ROC1-CUL1 inh – inhibitors of human ROC1-CUL1 ubiquitin ligase activity; in vitro K48 di-Ub FRET, acceptor:donor ratio, 45 min; 140,000 tested, 0.6% active; E3 ubiquitin-protein ligase RBX1 (Homo sapiens) + Cullin-1 (Homo sapiens), P62877+Q13616; inhibition, % at 10 µM; in the data active = inhibition above about 25%
Target sequence (P62877 whole entry, looked up): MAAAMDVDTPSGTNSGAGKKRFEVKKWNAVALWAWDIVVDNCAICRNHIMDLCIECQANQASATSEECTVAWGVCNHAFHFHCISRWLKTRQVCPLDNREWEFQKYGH
Target sequence (Q13616 whole entry, looked up): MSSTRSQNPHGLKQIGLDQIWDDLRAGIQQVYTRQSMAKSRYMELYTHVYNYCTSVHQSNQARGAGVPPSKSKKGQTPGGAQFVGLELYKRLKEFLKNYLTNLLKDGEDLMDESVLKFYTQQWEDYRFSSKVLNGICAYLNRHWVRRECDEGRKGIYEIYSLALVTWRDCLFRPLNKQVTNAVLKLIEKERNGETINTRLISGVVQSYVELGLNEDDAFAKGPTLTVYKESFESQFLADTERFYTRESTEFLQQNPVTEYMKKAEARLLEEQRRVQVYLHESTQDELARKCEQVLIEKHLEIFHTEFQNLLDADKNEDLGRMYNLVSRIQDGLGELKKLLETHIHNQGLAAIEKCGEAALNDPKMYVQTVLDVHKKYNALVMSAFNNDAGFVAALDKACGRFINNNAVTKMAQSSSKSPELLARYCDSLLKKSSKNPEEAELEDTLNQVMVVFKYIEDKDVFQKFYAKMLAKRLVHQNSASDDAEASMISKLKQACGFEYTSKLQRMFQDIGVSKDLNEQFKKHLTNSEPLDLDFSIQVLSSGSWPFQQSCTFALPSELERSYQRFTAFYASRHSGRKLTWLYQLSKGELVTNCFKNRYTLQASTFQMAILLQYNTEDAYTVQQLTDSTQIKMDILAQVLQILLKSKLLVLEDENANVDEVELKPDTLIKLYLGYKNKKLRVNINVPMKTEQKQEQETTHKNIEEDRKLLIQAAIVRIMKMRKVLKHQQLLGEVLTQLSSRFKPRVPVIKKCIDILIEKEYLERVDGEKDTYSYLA
* = called active by the depositor.

SMILES	ROC1-CUL1 inh
COc1cc(/C=C2/C(=O)NN(c3ccc(C)c(Cl)c3)C2=O)ccc1OCc1ccccc1	1
COc1ccc(N2CCN(c3ncccc3-c3nc(-c4ccccc4C)no3)CC2)cc1	-2
CC1=NN(c2ccc(C)c(C)c2)C(=O)/C1=C\c1ccc(-c2ccc(S(=O)(=O)c3nccs3)cc2)o1	11
COc1ccccc1C(=O)Nc1cc(-c2cccc(Br)c2)nn1-c1ccccc1	6
Cc1ccc(N=C2S/C(=C/c3ccccc3OCC(=O)N3CCOCC3)C(=O)N2Cc2ccccc2)cc1	2
CC1CCc2c(sc3nnn(Cc4cccc(C(=O)OC(C)C)c4)c(=O)c23)C1 (configuration not stated)	-4
COc1cccc(C=C2C(=O)N(C)C(=O)N(C)C2=O)c1	-4
O=C(O)CSc1cc(NS(=O)(=O)c2ccccc2)c2ccccc2c1O	37*
CSC1=N/C(=C\c2ccc(F)cc2)C(=O)S1	7
CCC(CC)c1nn2c(N)c(C=C3C=CC(=O)C(OC)=C3)c(=O)nc2s1	12
Nc1c(C=C2C=Nc3ccccc32)c(=O)nc2sc(C(F)(F)F)nn12	-4
N#CC1C(=N)S/C(=C/c2ccco2)C1=N (configuration not stated)	24
COc1cc(/C=C2\C(=O)NN(c3ccccc3)C2=O)cc(Cl)c1OCc1ccc(Cl)c(Cl)c1	57*
COc1ccc(NCc2cc3cc4c(cc3n(CC(=O)Nc3ccc(C)c(C)c3)c2=O)OCO4)cc1	-6
CCN1/C(=C\C=C/C2C=Cc3ccccc3N2CC)C=Cc2ccccc21 (configuration not stated)	57*
O=C(OCCOc1ccccc1)C(C(F)(F)F)C(F)(F)F	85*
O=C(Cn1cccn1)N1CCCC(CCc2c(F)cccc2F)C1 (configuration not stated)	-1
Cc1nc2ncc3c(=O)n(C(C)C)ccc3n2n1	13
O=C(COC(=O)c1n[nH]c(=O)c2ccccc12)c1ccc(Cl)cc1	3
COc1ccc(Cl)cc1NC(=O)Cn1nc(C(F)(F)F)c2c1CCC2	1
CC1CCCCN1C(=O)c1ccc2c(c1)N(Cc1ccc(F)cc1)C(=O)c1ccccc1S2(=O)=O (configuration not stated)	-4
Cc1oc(-c2cc(F)cc(F)c2)nc1CN1CCOCC1	-5
O=C(CSc1ccccc1)Nc1cccc2c1C(=O)N(c1ccccc1)C2=O	-7
Cc1cc(C)c(NC(=O)CSc2nncn3c2cc2oc(C)cc23)c(C)c1	0
COc1ccc(C2=C(C#N)C(=S)N=C(C3CC3)C2)cc1	-1
SMILES	ROC1-CUL1 inh
COc1cc(OC)cc(C(=O)c2ccc(C(=O)Nc3ccc(OC(F)(F)Cl)cc3)cc2)c1	-5
CCOc1c(Cl)cc(CNc2ccc(N3CCCC3)cc2)cc1OC	68*
CN1C(=O)/C(=C/c2ccc(-c3ccc(C(=O)O)cc3)o2)SC1=Nc1ccc(C(=O)O)cc1	29*
Cc1ccc(CSC2=Nc3ccccc3C3=NC(CCC(=O)N4CCN(c5ccccc5)CC4)C(=O)N23)cc1 (configuration not stated)	1
CCOc1cc(N)cc(Br)n1	6
CCOc1ccc(/C=C/C(=O)C2=CC(Br)=CCC(=NC)C2=O)cc1	8
Cc1nn(Cc2ccccc2C(=O)O)c(C)c1[N+](=O)[O-]	0
CC(=O)Nc1ccc(OS(=O)(=O)c2ccc([N+](=O)[O-])cc2)cc1	-6
O=C(O)/C=C/c1cc(Br)ccc1OCc1ccc(F)cc1	6
Cc1ccccc1NC(=O)C1C2c3ccccc3OC1(C)N=c1s/c(=C/c3cnn(C)c3C)c(=O)n12 (configuration not stated)	-4
O=C1C2C(c3ccc(Br)cc3)OC3(C(=O)c4ccccc4C3=O)C2C(=O)N1c1ccc(Oc2ccc(Cl)cc2)cc1 (configuration not stated)	0
N#C/C(=C\c1ccc(F)cc1)S(=O)(=O)c1ccccc1	9
CCOC(=O)c1ccccc1NC(=O)/C=C/c1ccc(Br)cc1	-4
CCOc1ccc(-c2cc(C(=O)NCc3ccc(OCC)c(OC)c3)[nH]n2)cc1	2
Cc1ccc(N2C(=O)/C(=C/c3ccc(C(=O)O)cc3)SC2=S)cc1C	-3
CCN=C1CC=C(Br)C=C(C(=O)/C=C/c2ccc(OC)c(OC)c2)C1=O	-6
Nc1c(C(=O)Nc2cccc(C(F)(F)F)c2)sc2ncccc12	-1
CCCN1C(=O)c2ccc(C(=O)Nc3ccc(Br)cc3C(=O)O)cc2C1=O	9
O=C(CCC1(Cc2ccco2)CCC(=O)N1)NCc1nc(-c2ccccc2)no1 (configuration not stated)	-12
CCOC(=O)C1(CCc2ccccc2)CCCN(C2CCOCC2)C1 (configuration not stated)	3
COc1ccc(S(=O)(=O)Nc2ccc(-c3cn4ccsc4n3)cc2)cc1	97*
CN1CCC(C2(O)CCCSc3ccc(Cl)cc32)CC1 (configuration not stated)	5
Nc1ccc(Br)c2cccnc12	62*
COc1cc(/C=C2\C(=O)NN(c3ccccc3)C2=O)cc(Br)c1OCCCOc1ccccc1	3
CCCN1C(=O)C(C#N)=C(C)/C(=C\c2ccc(-c3ccccc3)o2)C1=O	8
SMILES	ROC1-CUL1 inh
Nc1nc(N)c2sc3nc(-c4cccs4)cc(-c4ccc(F)cc4)c3c2n1	6
CC(C)c1cc(C(=O)N/N=C/c2cccn2C)c(O)c(C(C)C)c1	-2
CS(=O)(=O)c1ccc([N+](=O)[O-])cn1	63*
COC1=CC(=Cc2c(N)n3nc(-c4ccccc4Cl)sc3nc2=O)C=CC1=O	60*
COc1ccccc1Oc1ncccc1CNC1CCSCC1	1
O=S(=O)(NCc1ccc2c(c1)OCO2)c1cccc(F)c1	3
COc1ccccc1-c1nnc2sc(-c3cc(OC)c(OC)c(OC)c3)nn12	1
O=c1/c(=C/c2ccc(N3CCOCC3)o2)sc2n1C(c1ccc(F)cc1)C1=C(N=2)c2ccccc2CC1 (configuration not stated)	0
CCOc1cccc(-c2nnc(NC(=O)C34CC5CC(CC(C5)C3)C4)s2)c1	7
